Assay outcomes from PubChem BioAssay.
PERK inh: block of dimerizer-induced PERK translation repression, primary screen, PERK inhibitor project, CHO PERK-DD cells, SEAP luminescence, HTS; CHO PERK-DD fusion, SEAP luminescence translation reporter; inhibition, % at 5.6 µM; hit rate 0.17% among 220,000; AID 1416, 2008;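 active = inhibition above the mean inhibition of all tested compounds plus 3 SD, set separately per screening campaign, cut at about 2.9% in these data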;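 also: PERK kinase domain activated by AP20187 dimerizer at 100 nM; 0% = DMSO with dimerizer and 100% = rapamycin at 8.4 µM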
PABP1 MLLE inh: inhibitors of PABP1 MLLE–PAM2 peptide binding, primary screen, biochemical, fluorescence polarization, FITC-PAM2, GST-MLLE. inhibition, % at 20 µM. hit rate 0.36% among 360,000. Polyadenylate-binding protein 1 (Homo sapiens), P11940. AID 588489, 2011; in the data active = inhibition above about 35%, passing the limit was not always enough;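 also: plate controls were DMSO wells with GST-MLLE for no effect and wells lacking GST-MLLE protein for full effect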
eIF4E 4G PPI: eIF4E–eIF4G protein interaction inhibitors, primary screen, biochemical, uHTS, TR-FRET, eIF4GI fragment. Eukaryotic translation initiation factor 4E (Mus musculus) + Eukaryotic translation …. TR-FRET eIF4E-eIF4GI(517-606) binding, 2 h. inhibition, % at 21.7 µM. hit rate 0.37% among 220,000. AID 782, 2007;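 active = inhibition above about 30%, limit read from the data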;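 also: 0% = full FRET control wells and 100% = background wells lacking eIF4GI fragment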
PABP polyA inh: PABP poly(A) RNA binding inhibitors, primary screen, biochemical, fluorescence polarization, uHTS | Polyadenylate-binding protein 1 (Homo sapiens), P11940 | hit rate 1% among 290,000 | inhibition, % at 35 µM | AID 2014, 2009;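 also: calls also rest on retests at 20 µM and on dose response follow-up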
eIF4H FP inh: human eIF4H binding inhibitors, primary screen, translation initiation inhibitor project, biochemical, uHTS, fluorescence polarization; Eukaryotic translation initiation factor 4H (Homo sapiens), Q15056; eIF4H fluorescence polarization binding assay; inhibition, % at 35 µM; AID 2012, 2009; hit rate 0.94% among 290,000;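 also: calls also rest on retests at 20 µM and on dose response follow-up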
Active calls of the source: *; ? = inconclusive; · = no result given; + = active, no number; ! = repeats disagree; [ ] = dose if it differs, or a comment. Compounds with a hit are over-represented: about 1.6% of the library has one in this group of screens. Unless noted, no rule for the calls is given here.

SMILES	PERK inh	PABP1 MLLE inh	eIF4E 4G PPI	PABP polyA inh	eIF4H FP inh
Nc1c(C(=O)O)sc2nc(-c3ccc(F)cc3)cc(-c3ccccc3)c12	0	-42	1	48*	81
O=C1CNC(=O)/C(=C/c2ccco2)N1	0	7	-1	-7	106*
CCOc1ccccc1O[C@H](c1ccccc1)[C@H]1CNCCO1	·	-6	·	·	·
O=C(Cn1cc(C(=S)N2CCOCC2)c2ccccc21)N1CCOCC1	0	13	0	-13	-14
O=[N+]([O-])c1cc([N+](=O)[O-])c2cc3ccccc3nc2c1	·	45*	·	9	22
Oc1cccc(/C=N/Nc2cc(N3CCCC3)nc(N3CCCC3)n2)c1	0	14	-1	68	29*
Fc1c(F)c(F)c(/C=N/NC(=S)Nc2cccnc2)c(F)c1F	1	40*	3	-8	-1
CCOc1ccc(Cc2nnc(SCC(=O)Nc3c(C)cccc3C)[nH]c2=O)cc1	·	35	·	·	·
Oc1ccccc1C=Nc1ccccc1-c1nc2ccccc2[nH]1	2	-9	5	58*	5.7*
CCn1c(C)nc2cc(C(=O)NNC(=S)Nc3ccccc3)ccc21	1	3	-1	-4	4
O=C(O)CCCNc1cc(N2CCN(C(=O)c3ccco3)CC2)c2noc3c2c1C(=O)c1ccccc1-3	·	-53	·	?	?
CN(C(=O)CSc1nnc(-c2cccnc2)n1-c1ccccc1F)C1CCS(=O)(=O)C1 (stereo not drawn)	1	-22	1	59*	39*
Cc1[nH]n(-c2ccccc2)c(=O)c1C(c1ccc(C(=O)O)cc1)c1c(C)[nH]n(-c2ccccc2)c1=O	1	45*	6	4	-3
COC(=O)/C=c1/s/c(=C(\C#N)C(=O)NCc2ccco2)n(-c2ccc(C)cc2)c1=O	1	-105	0	90*	101*
Cc1cccc(NC(=S)N/N=C2/CCCCc3ccccc32)c1	-1	34	5	-10	12
N=c1nc2n(cc1F)C1OC(CO)C(O)C1O2 (stereo not drawn)	·	10	·	·	·
C=CCOc1ccc(/C=C2\SC(=S)N(NS(=O)(=O)c3ccc(C)cc3)C2=O)cc1	·	-5	·	27	32
COc1cc(/C=C2\CCCc3c2nc2ccccc2c3C(=O)O)cc([N+](=O)[O-])c1O	·	20	·	49*	80*
O=C(Nc1cccnc1)c1cccs1	1	0	22	-8	-12
Cc1nc(NCCc2ccccc2)c2nnn(Cc3ccccc3)c2n1	·	-6	·	-3	-7
CCOC(=O)C1=C(C)NC(SC)=C(C#N)C1CC(C)C (stereo not drawn)	-1	13	44*	4	-2
Cc1c2c(=O)n(-c3nc4ccccc4s3)nc-2cc(O)n1Cc1ccccc1	1	-44	32*	50*	60*
COC(=O)c1ccccc1NC(=O)c1ccc2c(c1)OCCO2	-1	-3	16	-5	-2
O=C(O)CCCN1C(=O)/C(=C/c2ccc(-c3nc4ccccc4s3)o2)SC1=S	1	-71	0	+	?
COCCN=c1scc(-c2ccc3c(c2)NC(=O)CO3)n1/N=C(\C)c1ccc(O)cc1	1	-14	-3	43*	87
SMILES	PERK inh	PABP1 MLLE inh	eIF4E 4G PPI	PABP polyA inh	eIF4H FP inh
Cc1ccnc(NC(=O)CCCc2ccccc2)c1	0	4	2	-1	1
CC(C)(O)C1Cc2cc(/C=C/C(=O)O)c(O)cc2O1 (stereo not drawn)	1	16	62*	33	14
Cc1cc(C(=O)CCC(=O)N(C)CC(=O)Nc2c(Cl)cccc2Cl)c(C)s1	·	4	·	·	·
CC(Nc1cc(N2CCN(S(=O)(=O)N(C)C)CC2)ccc1[N+](=O)[O-])c1ccccc1 (stereo not drawn)	0	4	1	+	77*
Cc1cc(=O)[nH]c(SCC(=O)c2ccccc2)c1C#N	1	-66	-4	69*	81*
Cc1cc(C(=O)CSc2nc3ccccc3o2)c(C)n1CC1CCCO1 (stereo not drawn)	-1	-7	1	68*	52*
COCCn1c(SCC(=O)c2c(N)n(C)c(=O)n(C)c2=O)nc2ccccc21	0	-1	0	61*	3.0*
Cn1c(=O)c2ncn(CC(=O)Nc3ccc4c5c(cccc35)CC4)c2n(C)c1=O	0	7	3	55*	47*
CCN1C(=O)[C@@H]2[C@@H](c3ccc(SC4CCCCC4)cc3)N3CCC[C@@]3(C(=O)OC)[C@@H]2C1=O	·	40*	·	·	·
Nc1ccc(N)c(C(=O)O)c1	·	55	94*	·	·
CC(C)CC(C(=O)Nc1oc(-c2ccco2)c(-c2ccco2)c1C#N)N1C(=O)c2ccccc2C1=O (stereo not drawn)	0	-14	1	78*	82*
CCNC(=O)c1sc(=S)n(-c2ccc(C)cc2)c1N	1	44*	8	-4	-4
CC1C2(C)OC(=N)C(C#N)(C(C)O2)C1(C#N)C#N (stereo not drawn)	2	64*	1	18	48
COc1cccc(CN(C)CC(=O)NC(=O)NCc2ccco2)c1	-1	3	-10	30*	50*
O=C(CCn1c(=S)oc2ccccc21)Nc1ccc(F)cc1	1	7	3	54*	8.9*
C#CCOCCOCCOCCNc1nc(OC)nc(N2CCN(C(=O)[C@H](CCCCN)n3cc(C(N)CO)nn3)CC2)n1 (stereo partly drawn)	·	·	0	52*	60*
c1ccc(C2CC(c3cccs3)Nc3nnnn32)cc1 (stereo not drawn)	1	-3	3	-10	-11
C=CCn1c(SCC(=O)N2CCOCC2)nc2scc(-c3ccco3)c2c1=O	0	-8	-1	67*	66*
O=C(O)c1cccc(S(=O)(=O)Nc2cccc(S(=O)(=O)N3CCCC3)c2)c1	·	5	·	·	·
CC(C)NC(=O)c1ccc(COc2cc(Cl)ccc2Cl)o1	·	-4	·	6	-11
O=C1C(=Cc2ccco2)C(=O)c2ccccc21	0	28	4	-6	38
CCN(CC)C(=O)Cn1cc(S(=O)(=O)CC(=O)Nc2ccccc2F)c2ccccc21	·	10	·	1	-3
O=C(Nc1nnc([C@@H]2C[C@H](O)[C@@H](CO)O2)s1)NC(c1ccccc1)c1ccccc1	·	3	·	·	·
O=C(NCc1ccco1)c1ccc(S(=O)(=O)N2CCOCC2)cc1	0	27	2	26*	79*
COc1ccc(NC(=S)NC(NC(=O)c2cccc(Cl)c2)C(Cl)(Cl)Cl)c([N+](=O)[O-])c1 (stereo not drawn)	-1	38*	-1	5	11
Cc1ccc(S(=O)(=O)NCc2ccc(C(=O)N3CCCC3)cc2)cc1	0	-1	2	78*	6.8*
N#CC(=C=[N-])c1nc2ccccc2nc1-[n+]1cccc(NC(=O)c2cccs2)c1	1	-8	-6	54*	54*
O=C(CCCNC(=O)c1ccc(Cl)cc1)Nc1nccs1	·	-5	·	·	·
Cc1[nH]c(=S)c(C#N)c(-c2ccccc2)c1C(=O)Nc1ccccc1	0	4	32*	3	-8
